The values that follow come from PubChem BioAssay AID1745849 (National Center for Advancing Translational Sciences (NCATS), 2022).

In all, about 2,100 compounds went through this assay and about 320 (15%) were called active. Roughly 52% stayed inconclusive and do not appear here. Calls come from the whole dose curve; as a rule, active = well fitted cell-killing curve with a large enough effect; inconclusive = small, poorly fitted or top-dose-only effect, or effect the other way; inactive = flat fitted curve, though single readings scatter. This is one part of the list. Entries that show only a call come without a potency.
Potency is the fitted concentration of half-maximal effect.

The assay can be described thus: Viability Counterscreen for CMV-Luciferase Assay of Inhibitors of ATXN expression. Note: nearly all actives have a fitted effect of over 55% in size. Particulars: HEK-293 CMV-luciferase cells viability, protease fluorescence, 24 h. Put shortly: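 Dosing on CMV-luciferase HEK-293 cells for 24 hr, 37 °C. Luminescence read with SteadyGlo; cytotoxicity measured first as Gly-Phe-AFC protease fluorescence, 25 uM final substrate, 30 min.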
A general note: A counterscreen serves to expose hits that act by an unwanted route or on another target.
As for `FC(F)(F)c1ccc(N2CCN(c3cc(-c4ccccc4)nc4ncnn34)CC2)nc1`, the Potency entry was “inactive”.

As for `O=C(CSc1n[nH]c(-c2ccccn2)n1)Nc1ccc(F)cc1`, the Potency is 17.8 µM (active).

As for `CC(OC(=O)c1cc(Br)ccc1O)C(=O)Nc1ccc(S(=O)(=O)N2CCCC2)cc1` (centres undefined), the Potency was 28.2 µM (active).

As for `CCCCn1c2ccc(F)cc2c2nnc(NN)nc21`, the Potency is 14.1 µM (active).

Regarding `Cc1onc(-c2ccccc2)c1C(=O)Nc1ccc(S(=O)(=O)NC(C)(C)C)cc1`, the Potency result was “inactive”.

In the case of `Cc1cccc(/C=N/NC(=O)c2cccc(Cl)c2)n1`, the Potency result was “inactive”.

In the case of `CC(=O)c1sc(NC(=O)c2cc(-c3ccccc3)nn2-c2ccccc2)nc1C`, the Potency result is “inactive”.

`COc1ccc2nc(C)c3c(c2c1)OC(C(C)(Cl)Br)C3` (centres undefined): the Potency result was “inactive”.

As for `O=C(CSc1ccc2ccccc2c1)Nc1nc2ccccc2[nH]1`, the Potency entry is “inactive”.

Consider `CC(C)=C1SC(N2CCN(c3ccc(C)c(Cl)c3)CC2)=NC1=O`, for which the Potency result was “inactive”.

With `O=C(Nc1nnc(C2CC2)o1)c1ccc(S(=O)(=O)N2CCCc3ccccc32)cc1`, the Potency was 11.2 µM (active).

`O=C(Nc1ccc(F)cc1)c1sccc1SCc1cccc(C(F)(F)F)c1`: the Potency result was “inactive”.

For the molecule `COc1ccc(-c2n(CC(=O)OC3CC(C)CCC3C(C)C)c3ccccc3[n+]2C)cc1` (centres undefined), the Potency was 7.94 µM (active).

Take `CN1C(=O)/C(=C/c2ccccc2F)Sc2ccc(C(=O)N3CCCC3)cc21`: the Potency entry is “inactive”.

For `COc1ccc2nc(C)cc(SCC(=O)N/N=C/c3ccc(O)cc3O)c2c1`, the Potency is 7.94 µM (active).

Consider `Cc1cc(N2CCN(C)CC2)ccc1NC(=O)c1ccc(-c2ccc(Cl)cc2)o1`, for which the Potency result is “inactive”.

For `O=C(NCC1CC1)c1ccc2c(c1)S(=O)(=O)c1cc(Cl)ccc1C2=O`, the Potency result was “inactive”.

As to `COc1ccc(-c2csc3ncnc(Sc4nnnn4C)c23)cc1`, the Potency result is “inactive”.

For `OCCN(Cc1ccccc1)CC(O)COc1ccc(-c2ccccc2)cc1` (centres undefined), the Potency entry is “inactive”.

On to `NC(=O)c1cccc(Nc2nc(C(N)Cc3ccc(C(F)(F)F)cc3)cs2)n1` (centres undefined), for which the Potency entry was “inactive”.

Consider `NS(=O)(=O)c1ccc(CCNC(=O)COC(=O)/C=C/c2cc(Br)ccc2F)cc1`, for which the Potency result is “inactive”.

`Cc1cccc(OCCCC(=O)Nc2nc3ccccc3[nH]2)c1`: the Potency entry is “inactive”.

For the molecule `CNc1ccccc1C(=O)OC(C)C(=O)Nc1ccc(Cl)cn1` (centres undefined), the Potency entry is “inactive”.

Turning to `O=C(CNC(=O)c1ccccc1O)N/N=C/c1cc(Br)ccc1OC(=O)/C=C/c1ccco1`, the Potency result is “inactive”.

For `CCSc1nc2ccccc2n1C(=O)/C=C\c1ccc(OC)c(OC)c1`, the Potency was 4.47 µM (active).

`CCn1c2ccccc2c2cc(/C=N/n3cnnc3)ccc21`: the Potency entry was “inactive”.

For the molecule `CCN(CC)CCNC(=O)c1ccc(NC(=O)Cc2cccc3ccccc23)cc1`, the Potency result is “inactive”.

As to `COc1ccc(C(=O)c2c(C)c3ccccc3n2CC(O)CNC(C)C)cc1` (centres undefined), the Potency was 17.8 µM (active).

For the molecule `COC(=O)c1ccsc1NC(=O)CN1CCN(Cc2ccc3c(c2)OCO3)CC1`, the Potency result is “inactive”.

As for `Cc1cc(C(=O)N/N=C/c2cc(Br)ccc2OC(=O)c2ccccc2)n[nH]1`, the Potency result is “inactive”.

As to `O=C1C=Cc2cccc3ccc(O)c1c23`, the Potency result is “inactive”.

For `CCOC(=O)c1c(NC(=O)COC(=O)Cn2cnc3ccccc32)sc(C)c1C`, the Potency entry is “inactive”.

`COc1cccc(/C=N/NC(=O)CC(C)O)c1OC/C=C/c1ccccc1` (centres undefined): the Potency result was “inactive”.

Take `Cn1c(=O)c2c(nc(SCCN3CCOCC3)n2Cc2cccc3ccccc23)n(C)c1=O`: the Potency entry was “inactive”.

As to `O=C(CCN1C(=O)C2CC=CCC2C1=O)Nc1nc(-c2ccc(F)c(F)c2)cs1` (centres undefined), the Potency result is “inactive”.

In the case of `COc1ccc(Cl)cc1NC(=O)Nc1cccc([N+](=O)[O-])c1C`, the Potency entry was “inactive”.

Consider `CCCCCn1c(=N)n(CC(O)COc2ccccc2OC)c2ccccc21` (centres undefined), for which the Potency was 3.16 µM (active).

As for `CNc1nc2c(N)ncnc2n1[C@H]1O[C@@H](CO)[C@H](O)[C@@H]1O`, the Potency result was “inactive”.

Regarding `COc1ccc(CNC(=O)Nc2nc(C(N)Cc3ccc(Cl)cc3)cs2)cc1` (centres undefined), the Potency was 22.4 µM (active).

As to `Clc1ccc(-c2cc(C3CCNCC3)[nH]n2)c(Cl)c1`, the Potency entry is “inactive”.

On to `Cc1ccc(N=Nc2ccc(O)c3ncccc23)cc1`, for which the Potency is 10 µM (active).

`O=C(NC(c1ccccc1)c1ccc2ccccc2n1)C1CCN(CCOc2ccc(Cl)cc2Cl)CC1` (centres undefined): the Potency is 17.8 µM (active).

For the molecule `COCCCNCCCOc1ccc(Cl)cc1C(C)(C)C`, the Potency is 25.1 µM (active).

For the molecule `CCC(C)(C)c1ccc(OCCCC[n+]2ccccc2)c(C(C)(C)CC)c1`, the Potency entry was “inactive”.

For `CCOc1ccc(NC(=O)Nc2nnc(CC(=O)NCc3ccccc3)s2)cc1`, the Potency result was “inactive”.

For the molecule `O=C(C1CCC(CNS(=O)(=O)c2cccc3nsnc23)CC1)N1CC=C(c2ccccc2)CC1` (centres undefined), the Potency result was “inactive”.

As to `O=C(CSc1nnc(-c2ccc(Br)cc2)o1)Nc1cccc(C(=O)O)c1`, the Potency entry was “inactive”.

Turning to `O=C(NCC(=O)N1CC(O)CC1C(=O)N1CCCC1C(=O)OCc1ccccc1)OCc1ccccc1` (centres undefined), the Potency entry was “inactive”.

For `COc1cc(C=CC(=O)c2cc(OC)c(OC)c(OC)c2)cc(OC)c1OC`, the Potency is 10 µM (active).

`Cn1nnnc1Sc1ncnc2scc(-c3cccs3)c12`: the Potency was 8.91 µM (active).

Consider `Cn1c(COc2ccc(Cl)cc2)nnc1SCc1ncc(-c2ccccc2)o1`, for which the Potency entry is “inactive”.

As for `O=C(C1CCC(CNS(=O)(=O)c2cccs2)CC1)N1CCN(c2ccc(F)cc2)CC1` (centres undefined), the Potency entry was “inactive”.

Consider `Nn1cnnc1N/N=C/c1cc(Br)cc(Br)c1O`, for which the Potency result is “inactive”.

For `Cc1ccccc1Oc1cc(NC(=O)CCCn2nc(C)c([N+](=O)[O-])c2C)cc([N+](=O)[O-])c1`, the Potency entry is “inactive”.

Regarding `COc1ccc(-c2nnc(NC(=O)c3ccc(S(=O)(=O)N4COCC4(C)C)cc3)o2)cc1`, the Potency entry was “inactive”.

Consider `CC(C)(C)c1ccc(CC(=O)N2CCC2(C)C(=O)Nc2cnc3ccccc3c2)cc1` (centres undefined), for which the Potency result is “inactive”.

Take `C/C(=N\Nc1cc(N2CCOCC2)nc(C)n1)c1cccc([N+](=O)[O-])c1`: the Potency entry is “inactive”.

With `O=C(N/N=C/c1ccc([N+](=O)[O-])s1)c1ccccc1Br`, the Potency is 20 µM (active).

With `O=C(NC(Nc1ncc(S(=O)(=O)c2ccc([N+](=O)[O-])cc2)s1)(C(F)(F)F)C(F)(F)F)c1ccc(Cl)cc1`, the Potency was 10 µM (active).

Regarding `COc1ccc(CCNC2=C(Cl)C(=O)N(Cc3ccccc3)C2=O)cc1OC`, the Potency entry was “inactive”.

In the case of `COc1ccccc1Cc1c(-c2ccco2)nc2c(C)cc(Br)cn12`, the Potency is 8.91 µM (active).

Take `COc1cccc(C(=O)Nc2nc(-c3ccc(S(=O)(=O)N4CCOCC4)cc3)cs2)c1`: the Potency entry was “inactive”.

Regarding `CCCc1nc(C)cc(N2CCN(c3ccccc3)CC2)n1`, the Potency result is “inactive”.

Take `O=C(CN1C(=O)c2ccccc2S1(=O)=O)Nc1ncc(Cl)cc1Cl`: the Potency result was “inactive”.

On to `COc1ccc(CC(=O)Nc2nc(-c3ccc(OC)c(OC)c3)cs2)cc1OC`, for which the Potency result is “inactive”.

As to `Clc1ccc(SCc2cc(N3CCOCC3)nc(-c3ccccn3)n2)cc1`, the Potency is 17.8 µM (active).

In the case of `O=C(Cc1ccccc1)N/N=C/c1cc(Br)cc(Br)c1O`, the Potency result was “inactive”.

For the molecule `CN(C)CCCN(C(=O)CCc1ccccc1)c1nc2ccc(Br)cc2s1`, the Potency is 22.4 µM (active).

With `CCOc1ccc(CCNC(=O)c2ccc(OCc3c(C)noc3C)cc2)cc1OCC`, the Potency entry is “inactive”.

Consider `COc1ccc(-c2c[n+]3c4n2CCCCC4=C(c2ccc(Br)cc2)C3)cc1`, for which the Potency entry was “inactive”.

As for `CN(C)CCNC(=O)c1cccc(-c2cnc3c(NC=O)cc(-c4cccc(C(F)(F)F)c4)cn23)c1`, the Potency is 22.4 µM (active).

As for `c1ccc(CNc2nc(-c3ccccn3)nc3ccccc23)cc1`, the Potency was 7.94 µM (active).

For the molecule `CCN(Cc1ccccc1)S(=O)(=O)c1ccc(C(=O)Nc2nnc(C3CC3)o2)cc1`, the Potency entry was “inactive”.

As to `COc1cccc(CC(=O)Nc2nc(-c3ccc(OC)c(OC)c3)cs2)c1`, the Potency is 28.2 µM (active).

Turning to `Cc1ccc2nc(SCc3ccc([N+](=O)[O-])cc3)[nH]c2c1`, the Potency entry was “inactive”.

Consider `Cc1ccc2cc(C#N)c(N3CCN(C(=O)c4ccccc4)CC3)nc2c1`, for which the Potency entry was “inactive”.

Regarding `CC(Oc1ccc(F)cc1)C(=O)Nc1nc(-c2ccccn2)cs1` (centres undefined), the Potency is 7.94 µM (active).

In the case of `COc1cccc(/C=N/Nc2nc3ccccc3n3cnnc23)c1O`, the Potency entry is “inactive”.

Take `COc1ccc(O)c(/C=N/NC(=O)c2ccc(CSc3nc(C)cc(C)n3)cc2)c1`: the Potency entry was “inactive”.

In the case of `COc1cc2c(O)c3c(c(-c4ccc5c(c4)OCO5)c2cc1OC)C(=O)OC3`, the Potency result is “inactive”.

As for `CC(C)Nc1nc(-c2ccccn2)nc(-c2ccccc2)c1C#N`, the Potency entry is “inactive”.

Turning to `CSc1sc(-c2nnc(SCC(=O)Nc3ccc(Cl)cc3)n2C)c2c1C=CCC2`, the Potency result is “inactive”.

Take `CCN1CCN(Cc2ccc(NC(=O)c3ccc(C)c(NC(=O)c4nccnc4N)c3)cc2C(F)(F)F)CC1`: the Potency entry was “inactive”.

On to `COc1ccc(-c2csc(Nc3ccc(S(N)(=O)=O)cc3)n2)cc1OC`, for which the Potency entry is “inactive”.

In the case of `CCC(C)(C)c1ccc(Oc2ccc(N)cc2)cc1`, the Potency result is “inactive”.

As to `COc1ccc(NC(=O)c2oc3ccc(S(=O)(=O)N4CCC5(CC4)OCCO5)cc3c2C)cc1`, the Potency entry was “inactive”.

As for `COc1ccc(C)cc1Nc1nc(C)nc2sc(C)cc12`, the Potency result was “inactive”.

Consider `COc1ccccc1-c1cc2nc(-c3ccccc3)cc(N3CCN(C(=O)c4ccoc4)CC3)n2n1`, for which the Potency is 10 µM (active).

Consider `O=C(/C=C/c1ccc(Cl)cc1)Nc1ccc(CN2CCOCC2)cc1`, for which the Potency result was “inactive”.

Regarding `CC(NC(=O)Nc1cccc([N+](=O)[O-])c1)c1ccc2c(c1)OCO2` (centres undefined), the Potency result is “inactive”.

Turning to `S=C(Nc1cc(Cl)ccc1Oc1ccccc1)N1CCN(c2ccccn2)CC1`, the Potency is 25.1 µM (active).

As for `NNc1ncnc2scc(-c3ccc(Cl)cc3)c12`, the Potency entry is “inactive”.

As for `N#Cc1c(Oc2ccc3ccccc3c2)sc(C(=O)c2ccccc2)c1N`, the Potency entry was “inactive”.

For `Nc1c(C(=O)NCc2ccccc2)c2nc3ccccc3nc2n1-c1ccc2c(c1)OCO2`, the Potency result is “inactive”.

Turning to `Cc1ccc2c(c1)-c1c(cnn1CC(=O)N1CCCN(Cc3ccccc3F)C1)CO2`, the Potency entry is “inactive”.

In the case of `CN(C)CCCNC(=O)/C=C/c1ccc(OCc2c(F)cccc2Cl)cc1`, the Potency result was “inactive”.

As to `CCc1ccc(C(O)c2ncc(-c3cccc(C(F)(F)F)c3)[nH]2)cc1` (centres undefined), the Potency entry is “inactive”.

For the molecule `COc1cc(C#Cc2c(-c3cncn3C)n(C)c3ccc(-c4cnc(N5CCOCC5)nc4)cc23)cc(OC)c1`, the Potency result is “inactive”.

`COc1ccc(CC(N)c2csc(NC(=O)c3cc(C(C)(C)C)nn3Cc3ccccc3)n2)cc1` (centres undefined): the Potency entry was “inactive”.
